FLuc modulator: counter-screen for miR-21 project: firefly luciferase inhibitors or activators; purified FLuc, Km substrates, luminescence inhibition; 360,000 compounds, 6.9% hits; Potency, µM (series often up to 57.5 µM), inactives show at the highest dose activity change, negative = inhibition, usual class: inhibitors; AID 588342; P08659;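 also: plate controls were vehicle for no effect and reference inhibitor for full effect; nearly all actives have a fitted effect of over 55% in size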
Target sequence (P08659 whole entry, looked up): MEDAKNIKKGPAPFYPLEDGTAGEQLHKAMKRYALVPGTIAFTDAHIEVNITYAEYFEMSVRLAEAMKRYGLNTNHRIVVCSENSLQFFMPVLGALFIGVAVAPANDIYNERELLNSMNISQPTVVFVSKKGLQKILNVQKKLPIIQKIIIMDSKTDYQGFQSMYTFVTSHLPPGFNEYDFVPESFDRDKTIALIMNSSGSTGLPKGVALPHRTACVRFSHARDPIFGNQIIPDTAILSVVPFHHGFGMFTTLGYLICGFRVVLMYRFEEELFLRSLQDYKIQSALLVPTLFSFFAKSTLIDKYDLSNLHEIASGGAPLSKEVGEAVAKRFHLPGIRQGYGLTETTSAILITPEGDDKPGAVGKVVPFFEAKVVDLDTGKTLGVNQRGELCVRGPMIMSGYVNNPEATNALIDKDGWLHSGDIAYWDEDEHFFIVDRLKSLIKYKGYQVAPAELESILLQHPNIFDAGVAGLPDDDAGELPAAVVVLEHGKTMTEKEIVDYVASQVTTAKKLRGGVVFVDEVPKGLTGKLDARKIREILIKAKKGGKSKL
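Purified P. pyralis luciferase, 10 nM final, with Km-level 10 uM D-luciferin and 10 uM ATP in 50 mM Tris acetate pH 7.5, 10 mM Mg acetate, 0.01% Tween-20, 0.05% BSA; 6-point qHTS titration about 60 µM downward; luminescence read.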
NPC1 prom act: activates the NPC1 promoter. 320,000 compounds, 2.4% hits. Potency, µM (doses to about 9.22 µM), for the others: at the top dose activation, usual class: activators. Huh7 NPC1 promoter luciferase reporter, 24 h; also: % of control where 0% means no effect; nearly all actives have a fitted effect of over 60% in size
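Huh7 reporter cells (NPC1 promoter driving luciferase) are dosed with compound for 24 h at 37 °C, 5% CO2; luciferase detection reagent is then added and luminescence measured after 10 min at ambient temperature.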
Rab9 promoter act: activators of Rab9 promoter. Huh7 Rab9 promoter-luciferase reporter, luminescence, 24 h. Potency, µM (titrated, usually from 9.22 µM), for the others: at the top dose activation, negative = inhibition, actives largely listed as activators. 320,000 compounds, 2.8% hits; also: % of control where 0% means no effect; nearly all actives have a fitted effect of over 60% in size
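Luminescence read-out: Huh7 cells stably expressing Rab9-luciferase, treated 24 h with compound at 37 °C, then lysed with luciferase reagent for 10 min at ambient before reading.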
SMN2 splice up: SMN2 splice variant enhancement; HEK293 SMN2-luciferase splicing reporter, luminescence, 30-36 h; Potency, µM (highest dose often 46.1 µM), inactives show top-dose activity change, positive = activation, most hits filed as activators; 210,000 compounds, 2.8% hits; also: % of control where 0% means no effect; nearly all actives have a fitted effect of over 55% in size
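HEK293 cells carry an SMN2 […]–luciferase reporter in which exon 7 inclusion puts luciferase in frame. Cells were plated 10-12 h before compound addition, then incubated 30-36 h at 37C. ONE-Glo luminescence was read; sodium butyrate at 4.5 mM final served as control.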
ELG1 genotox: genotoxicity induction in ELG1-luciferase HEK293T cells. Potency, µM (highest dose often 46 µM), without a hit: at the highest dose activity change, positive = activation, hits mostly activators. 330,000 compounds, 1.3% hits. HEK293T ELG1-luciferase reporter, luminescence, 16 h; also: % of control where 0% means no effect; nearly all actives have a fitted effect of over 60% in size
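HEK293T cells expressing luciferase-tagged ELG1 were exposed to compound or DMSO vehicle for 16 hr at 37 °C and 5% CO2. Luciferase activity was then measured with ONE-Glo after 30 min at room temperature.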
ELG1 repair inh: inhibitors of ELG1-dependent DNA repair in HEK293T cells; HEK293T ELG1-luciferase reporter, luminescence, 16 h; DNA damage induced by 5-fluorouridine; Potency, µM (doses to about 46.1 µM), without a hit: top-dose activity change, negative = inhibition, actives largely listed as inhibitors; 330,000 compounds, 2.3% hits; also: % is scaled to controls: 0 for no effect and ±100 for the full control effect; nearly all actives have a fitted effect of over 55% in size
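Reporter activity after DNA damage by 5-fluorouridine is monitored. Compound-treated cells incubate 16 hr at 37 °C, then ONE-Glo is added for 30 min before luminescence reading.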
The depositor's hits bear a star; ? = inconclusive; nt = no result shown. An excerpt weighted towards active compounds, which were near 9.2% of everything screened. Calls follow the shape of the dose curve; as a rule, active = well fitted curve in the direction sought with a large enough effect; inconclusive = small, poorly fitted or top-dose-only effect, or another doubt; inactive = no such curve, though single readings can be large; an effect the other way counts as inactive or inconclusive. Potency is read from the fitted curve at half-maximal effect.

SMILES	FLuc modulator	NPC1 prom act	Rab9 promoter act	SMN2 splice up	ELG1 genotox	ELG1 repair inh
CCOc1ccc(/C=C2\SC(=S)N(N3C(=O)C4CC4C3=O)C2=O)cc1 (configuration not stated)	?	-2.4%	0.4%	5.0%	1.1%	-1.4%
O=C(Nc1ccn(Cc2ccccc2)n1)c1cccc(Cn2cc([N+](=O)[O-])cn2)c1	15.1µM*	4.3%	3.9%	-12.7%	-6.7%	?
O=C(Nc1cc(F)ccc1F)C1COc2ccccc2C1 (configuration not stated)	-1.5%	nt	nt	nt	nt	nt
CCOC(=O)C(=CNc1ccc(N2CCOCC2)cc1)C(=O)OCC	-11.5%	-2.9%	0.7%	nt	-7.7%	-14.8%
Cc1ccn2cc(-c3ccc(S(=O)(=O)N4CCOCC4)cc3)nc2c1	?	?	?	8.1%	7.1%	?
O=C(c1ccc(Cl)cc1)c1cnc(-c2ccccc2)s1	?	2.24µM*	2.82µM*	3.4%	12.7%	?
O=C(Nc1ccccc1C(=O)N/N=C/c1ccc(O)cc1)c1ccccc1	0.151µM*	?	?	nt	15.2%	?
CCOC(=O)N1CCC(NS(=O)(=O)c2ccc3c(c2)CCN3C(C)=O)CC1	7.8%	-2.6%	-0.2%	-34.1%	-0.8%	18.4µM*
O=C(CCN1C(=O)/C(=C\C=C\c2ccccc2)SC1=S)Nc1ccc(C(=O)O)cc1	0.953µM*	?	29.2%	nt	?	?
CCC(=O)NC(c1ccc(C)cc1)c1cc([N+](=O)[O-])c2cccnc2c1O (configuration not stated)	8.6%	-4.8%	-4.9%	-101.8%	0.7%	-18.1%
Cc1cc(C)c2c(CC(=O)Nc3c(C(=O)Nc4ccc(Cl)cc4)oc4ccccc34)coc2c1	-9.5%	nt	nt	14.1%	nt	nt
COc1ccc(Cc2n[nH]c(=S)n2C)cc1Br	4.5%	-4.9%	-6.9%	nt	-5.9%	-8.7%
Cc1cc(C(=O)CSc2nc(N)cc(N)n2)c(C)n1CC1CCCO1 (configuration not stated)	nt	nt	nt	nt	-1.8%	0.0%
CCC(=O)Oc1ccc(C(=O)Nc2cccc(NC(=O)c3ccco3)c2)cc1	?	-0.5%	-2.2%	nt	-9.1%	-1.7%
Cc1nc(NCC2CCCO2)c2nnn(Cc3ccccc3)c2n1 (configuration not stated)	0.6%	8.7%	1.8%	-13.4%	0.9%	-21.2%
Cc1cc(C(=O)CSc2nc(N)cc(=O)[nH]2)c(C)n1CC1CCCO1 (configuration not stated)	nt	nt	nt	nt	-3.2%	-16.4%
Cc1cccc(Cc2cnc(NC(=O)C3=NCCN3)s2)c1	-0.5%	0.5%	25.0%	18.4%	-7.5%	?
CCOC(=O)c1cc(-c2ccccc2)sc1NC(=O)C(C)C	-1.1%	1.2%	-2.2%	-10.4%	-3.9%	-24.6%
Cc1ccc(-c2cc(C(=O)Oc3ccccc3)c3cc(C)ccc3n2)cc1	21.3µM*	nt	nt	0.0%	nt	nt
Cc1ccc(C(=O)N/N=C/c2ccc([N+](=O)[O-])s2)cc1	-7.1%	-36.9%	-40.1%	-49.4%	-4.7%	-22.7%
N/C(=N\OC(=O)c1cc(-c2ccccc2)nc2ccccc12)c1ccccn1	9.53µM*	9.5%	13.9%	nt	-7.5%	18.3µM*
O=C(N/N=C/c1cc2c3c(c1O)CCCN3CCC2)c1ccccc1O	23.9µM*	-9.1%	-26.0%	-101.8%	-12.0%	?
COc1ccc(-c2cn3nc(N4CCCC(C(=O)Nc5cc(C)cc(C)c5)C4)sc3n2)cc1 (configuration not stated)	-18.7%	nt	nt	nt	nt	nt
Oc1ccc(/C=N/Nc2nccnc2Cl)cc1	10.7µM*	3.98µM*	3.16µM*	?	11.6µM*	?
COc1ccc(C(=O)N2CCC[C@@]3(CCN(CC(C)C)C3)C2)cc1	nt	nt	nt	-1.2%	nt	nt
SMILES	FLuc modulator	NPC1 prom act	Rab9 promoter act	SMN2 splice up	ELG1 genotox	ELG1 repair inh
O=C(N=C1N=C2C=CC(Br)=CN2Cc2ccccc21)c1ccc([N+](=O)[O-])cc1[N+](=O)[O-]	12µM*	3.55µM*	3.55µM*	nt	?	?
COc1cccc(CNC(=O)c2ccc(OCC(=O)N3CCOCC3)c(OC)c2)c1	-4.5%	6.2%	-1.3%	nt	1.5%	0.2%
Cc1ccc(NC(=O)C(Cc2ccccc2)NS(=O)(=O)c2ccc3c(c2)CCC(=O)N3)cc1 (configuration not stated)	-6.3%	nt	nt	-31.3%	nt	nt
CN(Cc1ccccc1)C(=O)c1ccc(NC(=O)Cc2cccc(NC(=O)C3CCCN(C(=O)C4CCCCC4)C3)c2)cc1 (configuration not stated)	-10.4%	1.8%	-1.7%	nt	-3.8%	14.6µM*
Cc1ccc(C(=O)COC(=O)c2cc(-c3ccc(Cl)cc3)nc3ccccc23)cc1	-9.9%	nt	nt	3.5%	nt	nt
COc1cc(NC(=O)c2cc(OC)c(OC)c(OC)c2)ccc1NC(=O)c1cccs1	0.3%	-11.6%	-4.6%	nt	-11.6%	?
N#Cc1ccc(/C=C/C(=O)c2ccccc2)cc1	5.36µM*	18.0%	5.3%	nt	?	?
Cc1nc2ccccc2c(=O)n1NC(=O)c1cccc(Cl)c1	0.3%	-0.3%	-6.0%	nt	-2.1%	-4.7%
O=C(Nc1ccc2c(c1)OCO2)c1cnccn1	?	3.55µM*	2.51µM*	11.2µM*	22.6%	?
CCOc1ccc2nc(SCC(=O)c3cccs3)sc2c1	2.69µM*	2.51µM*	2.82µM*	?	14.6µM*	?
COc1cccc(/C=C2\SC(=O)N(CC(=O)NCCCn3ccnc3)C2=O)c1	23.9µM*	3.3%	-0.7%	nt	5.1%	?
COc1ccc(CC(=O)NCC(C)(C)N2CCOCC2)cc1	0.1%	-3.3%	2.6%	nt	9.1%	14.7%
C=CC[C@@H](Cc1ccc(F)cc1)C(=O)OC[C@H]1CCCN1C(=O)[C@H](CC=C)CC(=O)N[C@H](CO)Cc1ccccc1	nt	nt	nt	nt	-7.3%	23.1µM*
N#CCOC(=O)[C@H](Cc1c[nH]c2ccccc12)NS(=O)(=O)c1ccc(Cl)cc1	-0.6%	-3.2%	0.0%	nt	-2.9%	-0.9%
CN(Cc1ccccc1)C(=O)c1ccc(NC(=O)Cc2cccc(NC(=O)C3CCN(C(=O)C4CCC4)CC3)c2)cc1	-20.6%	0.6%	-2.4%	nt	1.7%	5.17µM*
C/C(=N\O)c1ccc2c3c([nH]c2c1)CCCC3	10.7µM*	?	?	?	?	?
Clc1ccccc1OCc1nn2c(-c3ccncc3)nnc2s1	0.5%	-0.4%	-2.4%	-12.0%	-2.9%	-16.9%
CCOC(=O)c1cnc(NCc2ccc(Cl)cc2)c2ccccc12	-0.4%	nt	nt	nt	nt	nt
O=C(CSc1ccc(-c2cccnc2)nn1)Nc1ccc(F)c(F)c1	-2.9%	-4.5%	-0.7%	nt	-19.0%	13µM*
COc1cc(C(=O)NNC(=S)Nc2ccc(S(N)(=O)=O)cc2)cc(OC)c1OC	?	-2.1%	-3.2%	-3.7%	0.6%	?
COc1ccc(C(=O)NC(=S)Nc2cccc(NC(=O)c3ccco3)c2)cc1[N+](=O)[O-]	0.9%	3.0%	-1.9%	-4.0%	4.6%	?

Screening data deposited in PubChem BioAssay by National Center for Advancing Translational Sciences (NCATS).
